# Results as given in article PMC5540273 (PLoS ONE, 2017).
# Where two headings read alike, the source gives them in different places.
# Key:
# FYN = conditions: concentration: 1 μM, replicates: in singlicate; n = 1
# GAK = conditions: concentration: 1 μM, replicates: in singlicate; n = 1
# GCN2(Kin.Dom.2,S808G) = tested on: T1, GCN2(Kin.Dom.2,S808G); conditions: concentration: 1 μM, replicates: in singlicate; n = 1
# T1 construct: gene EIF2AK4
# GRK1 = conditions: concentration: 1 μM, replicates: in singlicate; n = 1
# GRK2 = tested on: T2, GRK2; conditions: concentration: 1 μM, replicates: in singlicate; n = 1
# T2 construct: gene ADRBK1
# GRK3 = tested on: T3, GRK3; conditions: concentration: 1 μM, replicates: in singlicate; n = 1
# T3 construct: gene ADRBK2
# GRK4 = conditions: concentration: 1 μM, replicates: in singlicate; n = 1
# GRK7 = conditions: concentration: 1 μM, replicates: in singlicate; n = 1
# GSK3A = conditions: concentration: 1 μM, replicates: in singlicate; n = 1
# GSK3B = conditions: n = 1
# HASPIN = tested on: T4, HASPIN; conditions: concentration: 1 μM, replicates: in singlicate; n = 1
# T4 construct: gene GSG2
# HCK = conditions: concentration: 1 μM, replicates: in singlicate; n = 1
# HIPK1 = conditions: concentration: 1 μM, replicates: in singlicate; n = 1
# HIPK2 = conditions: concentration: 1 μM, replicates: in singlicate; n = 1
# HIPK3 = conditions: concentration: 1 μM, replicates: in singlicate; n = 1
# HIPK4 = conditions: concentration: 1 μM, replicates: in singlicate; n = 1
# HPK1 = conditions: concentration: 1 μM, replicates: in singlicate; n = 1
# HUNK = conditions: concentration: 1 μM, replicates: in singlicate; n = 1
# ICK = conditions: concentration: 1 μM, replicates: in singlicate; n = 1
# IGF1R = conditions: concentration: 1 μM, replicates: in singlicate; n = 1
# [1] = concentration: 1 μM, replicates: in singlicate
# 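Further: KINOMEscan kinase panel screen.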
compound,measurement,setting,value
COc1cc(Nc2nccc(N3CCC(NC(=O)c4cc5ccccc5s4)C3)n2)cc(OC)c1OC (centres unmarked) [GSK1379760],%Inh,FYN,8%
same,%Inh,GAK,27%
same,%Inh,"GCN2(Kin.Dom.2,S808G)",4%
same,%Inh,GRK1,0%
same,%Inh,GRK2,0%
same,%Inh,GRK3,17%
same,%Inh,GRK4,19%
same,%Inh,GRK7,0%
same,%Inh,GSK3A,0%
same,%Inh,GSK3B; [1],4%
same,%Inh,HASPIN,19%
same,%Inh,HCK,0%
same,%Inh,HIPK1,9%
same,%Inh,HIPK2,0%
same,%Inh,HIPK3,0%
same,%Inh,HIPK4,9%
same,%Inh,HPK1,90%
same,%Inh,HUNK,0%
same,%Inh,ICK,0%
same,%Inh,IGF1R,13%
O=C(Nc1cccc(-c2nn3ccccc3c2-c2ccnc(Nc3cccc(F)c3)n2)c1)c1c(F)ccc(F)c1Cl [GSK357952],%Inh,FYN,66%
same,%Inh,GAK,14%
same,%Inh,"GCN2(Kin.Dom.2,S808G)",1%
same,%Inh,GRK1,5%
same,%Inh,GRK2,0%
same,%Inh,GRK3,0%
same,%Inh,GRK4,5%
same,%Inh,GRK7,0%
same,%Inh,GSK3A,0%
same,%Inh,GSK3B; [1],6%
same,%Inh,HASPIN,0%
same,%Inh,HCK,99.1%
same,%Inh,HIPK1,0%
same,%Inh,HIPK2,13%
same,%Inh,HIPK3,1%
same,%Inh,HIPK4,51%
same,%Inh,HPK1,13%
same,%Inh,HUNK,0%
same,%Inh,ICK,3%
same,%Inh,IGF1R,17%
CCS(=O)(=O)c1ccc(OC)c(Nc2nccc(-c3c(-c4cccc(NC(=O)c5c(F)cccc5F)c4)nn4ncccc34)n2)c1 [GSK326180],%Inh,FYN,53%
same,%Inh,GAK,0%
same,%Inh,"GCN2(Kin.Dom.2,S808G)",8%
same,%Inh,GRK1,0%
same,%Inh,GRK2,0%
same,%Inh,GRK3,17%
same,%Inh,GRK4,0%
same,%Inh,GRK7,0%
same,%Inh,GSK3A,12%
same,%Inh,GSK3B; [1],2%
same,%Inh,HASPIN,0%
same,%Inh,HCK,77%
same,%Inh,HIPK1,0%
same,%Inh,HIPK2,0%
same,%Inh,HIPK3,1%
same,%Inh,HIPK4,0%
same,%Inh,HPK1,25%
same,%Inh,HUNK,22%
same,%Inh,ICK,21%
same,%Inh,IGF1R,57%
O=C(Nc1cccc(-c2nn3ncccc3c2-c2ccnc(Nc3ccccc3)n2)c1)c1c(F)cccc1F [GSK198271],%Inh,FYN,85%
same,%Inh,GAK,31%
same,%Inh,"GCN2(Kin.Dom.2,S808G)",33%
same,%Inh,GRK1,0%
same,%Inh,GRK2,0%
same,%Inh,GRK3,0%
same,%Inh,GRK4,1%
same,%Inh,GRK7,0%
same,%Inh,GSK3A,16%
same,%Inh,GSK3B; [1],14%
same,%Inh,HASPIN,0%
same,%Inh,HCK,99.3%
same,%Inh,HIPK1,0%
same,%Inh,HIPK2,0%
same,%Inh,HIPK3,9%
same,%Inh,HIPK4,28%
same,%Inh,HPK1,43%
same,%Inh,HUNK,3%
same,%Inh,ICK,0%
same,%Inh,IGF1R,24%
COc1cccc(-c2ccc3c(NC(=O)C4CC4)n[nH]c3n2)c1 [SB-710903],%Inh,FYN,0%
same,%Inh,GAK,3%
same,%Inh,"GCN2(Kin.Dom.2,S808G)",1%
same,%Inh,GRK1,5%
same,%Inh,GRK2,0%
same,%Inh,GRK3,75%
same,%Inh,GRK4,0%
same,%Inh,GRK7,0%
same,%Inh,GSK3A,88%
same,%Inh,GSK3B; 1 µM,43%
same,%Inh,HASPIN,32%
same,%Inh,HCK,0%
same,%Inh,HIPK1,0%
same,%Inh,HIPK2,0%
same,%Inh,HIPK3,41%
same,%Inh,HIPK4,10%
same,%Inh,HPK1,41%
same,%Inh,HUNK,1%
same,%Inh,ICK,23%
same,%Inh,IGF1R,17%
Cl.NC(=O)c1cccc(Nc2nccc(Nc3ccc(Oc4c(Cl)cccc4Cl)c(Cl)c3)n2)c1 [GW659009],%Inh,FYN,66%
same,%Inh,GAK,59%
same,%Inh,"GCN2(Kin.Dom.2,S808G)",0%
same,%Inh,GRK1,0%
same,%Inh,GRK2,0%
same,%Inh,GRK3,39%
same,%Inh,GRK4,4%
same,%Inh,GRK7,0%
same,%Inh,GSK3A,0%
same,%Inh,GSK3B; [1],0%
same,%Inh,HASPIN,0%
same,%Inh,HCK,77%
same,%Inh,HIPK1,0%
same,%Inh,HIPK2,11%
same,%Inh,HIPK3,2%
same,%Inh,HIPK4,4%
same,%Inh,HPK1,0%
same,%Inh,HUNK,0%
same,%Inh,ICK,0%
same,%Inh,IGF1R,0%
Cc1cccc(NC(=O)Nc2ccc(Oc3ncnc4ccn(C)c34)cc2)c1,%Inh,FYN,0%
same,%Inh,GAK,0%
same,%Inh,"GCN2(Kin.Dom.2,S808G)",0%
same,%Inh,GRK1,4%
same,%Inh,GRK2,0%
same,%Inh,GRK3,0%
same,%Inh,GRK4,0%
same,%Inh,GRK7,0%
same,%Inh,GSK3A,0%
same,%Inh,GSK3B; [1],0%
same,%Inh,HASPIN,0%
same,%Inh,HCK,25%
same,%Inh,HIPK1,24%
same,%Inh,HIPK2,0%
same,%Inh,HIPK3,0%
same,%Inh,HIPK4,52%
same,%Inh,HPK1,31%
same,%Inh,HUNK,4%
same,%Inh,ICK,0%
same,%Inh,IGF1R,0%
FC(F)(F)c1ccc(/C=C/c2cncnc2Nc2ccc3[nH]c(Cc4ccccc4)nc3c2)cc1 [GW709199],%Inh,FYN,10%
same,%Inh,GAK,0%
same,%Inh,"GCN2(Kin.Dom.2,S808G)",0%
same,%Inh,GRK1,11%
same,%Inh,GRK2,0%
same,%Inh,GRK3,0%
same,%Inh,GRK4,18%
same,%Inh,GRK7,0%
same,%Inh,GSK3A,39%
same,%Inh,GSK3B; [1],0%
same,%Inh,HASPIN,12%
same,%Inh,HCK,14%
same,%Inh,HIPK1,21%
same,%Inh,HIPK2,0%
same,%Inh,HIPK3,0%
same,%Inh,HIPK4,13%
same,%Inh,HPK1,12%
same,%Inh,HUNK,55%
same,%Inh,ICK,0%
same,%Inh,IGF1R,0%
Fc1ccc(-c2ncn(C3CCNCC3)c2-c2ccnc(Oc3ccc(-c4ccccc4)cc3)n2)cc1 [SB-245391],%Inh,FYN,20%
same,%Inh,GAK,22%
same,%Inh,"GCN2(Kin.Dom.2,S808G)",18%
same,%Inh,GRK1,19%
same,%Inh,GRK2,12%
same,%Inh,GRK3,22%
same,%Inh,GRK4,0%
same,%Inh,GRK7,32%
same,%Inh,GSK3A,0%
same,%Inh,GSK3B; [1],27%
same,%Inh,HASPIN,24%
same,%Inh,HCK,31%
same,%Inh,HIPK1,5%
same,%Inh,HIPK2,0%
same,%Inh,HIPK3,31%
same,%Inh,HIPK4,27%
same,%Inh,HPK1,29%
same,%Inh,HUNK,38%
same,%Inh,ICK,25%
same,%Inh,IGF1R,48%
COc1cc2c(cc1OCCN1CCNCC1)ncc1c3ccc(C#N)cc3[nH]c21,%Inh,FYN,3%
same,%Inh,GAK,99.3%
same,%Inh,"GCN2(Kin.Dom.2,S808G)",92.5%
same,%Inh,GRK1,3%
same,%Inh,GRK2,0%
same,%Inh,GRK3,34%
same,%Inh,GRK4,88%
same,%Inh,GRK7,0%
same,%Inh,GSK3A,0%
same,%Inh,GSK3B; [1],26%
same,%Inh,HASPIN,93.5%
same,%Inh,HCK,3%
same,%Inh,HIPK1,95.2%
same,%Inh,HIPK2,99.8%
same,%Inh,HIPK3,91.9%
same,%Inh,HIPK4,54%
same,%Inh,HPK1,0%
same,%Inh,HUNK,0%
same,%Inh,ICK,48%
same,%Inh,IGF1R,0%
